The source made the active and inactive calls.
What was measured:
[1] = small molecules captured by biotinylated probe aFSTL3 – biochemical, small-molecule microarray, fluorescence 635/667, stem cell growth factor project, primary screen (AID 1064); settings: higher = more signal;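 further: measures binding of the biotinylated anti-FSTL3 antibody to printed compounds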
[2] = binders from COS7 lysate, DM2A8 probe, primary screen, torsin A project, cell lysate, small-molecule microarray, fluorescence 635/667 (AID 1065); settings: higher = more signal, COS7 lysate expressing mutant human TOR1A
[3] = small molecules captured by biotinylated probe aFGF2 – biochemical, small-molecule microarray, fluorescence 635/667, stem cell growth factor project, primary screen (AID 1067); settings: higher = more signal;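 further: measures binding of biotinylated aFGF2 protein to printed compounds on slides; z-score merges feature fluorescence and signal-to-noise across triplicate slides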
[4] = small molecules captured by biotinylated probe aFGF10 – biochemical, small-molecule microarray, fluorescence 635/667, stem cell growth factor project, primary screen (AID 1071); settings: higher = more signal;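 further: score merges 667 nm spot intensity and signal to noise from triplicate slides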
[5] = target: Neurogenic locus notch homolog protein 2 (Homo sapiens) (UniProt Q04721); experiment: small molecules binding Notch2 protein – biochemical, small-molecule microarray, 635 nm fluorescence, stem cell growth factors, primary screen (AID 1073); settings: higher = more signal
[6] = target: Pro-neuregulin-1, membrane-bound isoform (Homo sapiens) (UniProt Q02297); experiment: small molecules binding neuregulin-1 protein – biochemical, small-molecule microarray, fluorescence 635/667, psychiatric disease protein project, primary screen (AID 1075); settings: NRG1 binding, 635 nm fluorescence, higher = more signal;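 further: score combines 667 nm spot fluorescence with signal to noise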
[7] = test system: Neuregulin-1 EGF-like domain; experiment: small molecules binding NRG1 EGF domain – biochemical, small-molecule microarray, 635 nm fluorescence, primary screen (AID 1081); settings: higher = more signal;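 further: binding of the protein to compounds printed on small-molecule microarray slides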
[8] = FRG1 expression reporter modulators in myotubes – cell-based, C2C12 myotubes, firefly/Renilla luciferase, luminescence, FRG1 inhibition for FSHD, primary screen (AID 1084); settings: FRG1 promoter luciferase, higher = more signal, called active from +8 up or from −8 down
[9] = small molecules captured by biotinylated probe aFST – biochemical, small-molecule microarray, fluorescence 635/667, stem cell growth factor project, primary screen (AID 1086); settings: higher = more signal;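 further: score merges 667 nm fluorescence with signal-to-noise of each printed compound spot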
[10] = binders of probe aHhip on microarray, primary screen, stem cell growth factor project, biochemical, small-molecule microarray, fluorescence 635/667 (AID 1087); settings: higher = more signal;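 further: score merges spot fluorescence at 667nm with spot signal to noise ratio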

Sequence of Neurogenic locus notch homolog protein 2 (Homo sapiens) (Q04721 whole entry, looked up, canonical isoform): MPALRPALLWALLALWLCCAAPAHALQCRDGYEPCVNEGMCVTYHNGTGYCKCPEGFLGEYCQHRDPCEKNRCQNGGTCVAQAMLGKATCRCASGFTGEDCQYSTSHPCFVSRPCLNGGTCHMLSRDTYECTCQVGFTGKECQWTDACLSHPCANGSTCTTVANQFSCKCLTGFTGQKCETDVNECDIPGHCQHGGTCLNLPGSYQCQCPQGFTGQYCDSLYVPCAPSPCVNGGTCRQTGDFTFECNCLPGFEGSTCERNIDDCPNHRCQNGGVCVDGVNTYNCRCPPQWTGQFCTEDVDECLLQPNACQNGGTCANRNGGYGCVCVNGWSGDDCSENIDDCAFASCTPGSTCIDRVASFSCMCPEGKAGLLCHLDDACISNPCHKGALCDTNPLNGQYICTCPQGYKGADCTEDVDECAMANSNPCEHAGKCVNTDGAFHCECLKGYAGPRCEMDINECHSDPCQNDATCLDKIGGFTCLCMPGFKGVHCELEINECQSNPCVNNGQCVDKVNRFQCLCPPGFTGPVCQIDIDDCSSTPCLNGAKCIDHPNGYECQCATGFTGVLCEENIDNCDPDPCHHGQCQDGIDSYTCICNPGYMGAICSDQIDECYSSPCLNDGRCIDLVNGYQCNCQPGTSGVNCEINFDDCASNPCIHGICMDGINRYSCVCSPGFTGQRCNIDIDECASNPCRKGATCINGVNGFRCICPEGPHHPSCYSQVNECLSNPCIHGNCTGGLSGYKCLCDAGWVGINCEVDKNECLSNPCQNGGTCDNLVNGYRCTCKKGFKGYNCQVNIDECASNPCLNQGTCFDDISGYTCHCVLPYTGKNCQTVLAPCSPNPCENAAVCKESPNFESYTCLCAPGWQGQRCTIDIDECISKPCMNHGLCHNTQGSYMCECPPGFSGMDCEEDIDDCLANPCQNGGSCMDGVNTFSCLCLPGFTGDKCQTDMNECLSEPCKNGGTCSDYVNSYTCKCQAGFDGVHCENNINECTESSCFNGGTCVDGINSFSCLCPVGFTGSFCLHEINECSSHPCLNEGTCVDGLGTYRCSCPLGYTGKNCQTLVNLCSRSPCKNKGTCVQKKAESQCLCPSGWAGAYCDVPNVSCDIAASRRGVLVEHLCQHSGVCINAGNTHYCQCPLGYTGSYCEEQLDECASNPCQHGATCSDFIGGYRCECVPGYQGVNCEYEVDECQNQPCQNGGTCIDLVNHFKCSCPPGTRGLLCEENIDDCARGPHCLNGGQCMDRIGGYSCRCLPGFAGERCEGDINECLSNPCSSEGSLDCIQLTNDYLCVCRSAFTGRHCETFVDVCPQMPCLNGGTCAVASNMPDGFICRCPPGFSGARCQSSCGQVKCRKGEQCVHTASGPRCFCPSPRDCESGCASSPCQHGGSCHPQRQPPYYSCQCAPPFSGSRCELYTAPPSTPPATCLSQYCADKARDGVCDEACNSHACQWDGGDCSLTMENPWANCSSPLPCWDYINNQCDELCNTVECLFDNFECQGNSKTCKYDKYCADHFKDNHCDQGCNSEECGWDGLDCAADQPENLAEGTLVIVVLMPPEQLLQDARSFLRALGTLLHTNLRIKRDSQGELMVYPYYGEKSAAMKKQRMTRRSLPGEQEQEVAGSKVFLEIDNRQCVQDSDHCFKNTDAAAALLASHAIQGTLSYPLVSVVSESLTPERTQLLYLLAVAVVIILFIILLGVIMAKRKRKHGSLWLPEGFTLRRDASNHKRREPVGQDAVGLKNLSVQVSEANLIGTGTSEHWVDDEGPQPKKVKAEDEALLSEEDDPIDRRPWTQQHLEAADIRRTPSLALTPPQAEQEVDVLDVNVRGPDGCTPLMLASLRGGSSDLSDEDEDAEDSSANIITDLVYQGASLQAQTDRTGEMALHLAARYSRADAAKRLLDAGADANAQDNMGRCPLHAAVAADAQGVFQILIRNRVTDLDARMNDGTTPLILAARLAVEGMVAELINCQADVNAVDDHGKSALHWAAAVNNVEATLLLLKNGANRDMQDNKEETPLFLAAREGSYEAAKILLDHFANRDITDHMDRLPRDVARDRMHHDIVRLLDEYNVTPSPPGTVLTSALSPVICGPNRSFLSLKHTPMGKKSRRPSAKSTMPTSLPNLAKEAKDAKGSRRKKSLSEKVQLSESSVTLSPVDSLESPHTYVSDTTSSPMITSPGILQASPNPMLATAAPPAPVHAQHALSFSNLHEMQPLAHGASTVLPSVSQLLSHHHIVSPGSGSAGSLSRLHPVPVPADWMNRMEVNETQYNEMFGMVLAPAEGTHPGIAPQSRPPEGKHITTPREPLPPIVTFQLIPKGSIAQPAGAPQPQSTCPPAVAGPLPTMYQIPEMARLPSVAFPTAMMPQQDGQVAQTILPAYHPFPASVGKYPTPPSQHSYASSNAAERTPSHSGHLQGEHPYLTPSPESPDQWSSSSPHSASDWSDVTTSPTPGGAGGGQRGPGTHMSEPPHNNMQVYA
Sequence of Pro-neuregulin-1, membrane-bound isoform (Homo sapiens) (Q02297 whole entry, looked up, the tested form may be a part, canonical isoform): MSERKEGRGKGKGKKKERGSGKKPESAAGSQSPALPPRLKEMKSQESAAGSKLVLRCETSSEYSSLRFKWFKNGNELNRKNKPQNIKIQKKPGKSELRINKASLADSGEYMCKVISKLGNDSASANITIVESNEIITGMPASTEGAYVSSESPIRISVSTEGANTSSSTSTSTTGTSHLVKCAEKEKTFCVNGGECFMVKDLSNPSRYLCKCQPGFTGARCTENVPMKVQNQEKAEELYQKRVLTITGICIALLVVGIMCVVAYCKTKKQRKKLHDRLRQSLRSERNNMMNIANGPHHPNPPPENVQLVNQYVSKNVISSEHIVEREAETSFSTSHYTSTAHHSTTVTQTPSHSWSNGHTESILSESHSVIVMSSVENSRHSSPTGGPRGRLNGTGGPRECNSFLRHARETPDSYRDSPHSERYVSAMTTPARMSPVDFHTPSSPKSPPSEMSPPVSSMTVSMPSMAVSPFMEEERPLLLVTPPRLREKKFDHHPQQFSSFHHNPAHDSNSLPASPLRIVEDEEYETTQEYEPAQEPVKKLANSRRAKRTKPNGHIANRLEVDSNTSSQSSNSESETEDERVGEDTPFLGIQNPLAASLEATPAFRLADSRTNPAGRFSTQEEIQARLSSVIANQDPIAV

Row | SMILES | composite z-score [1] | composite z-score [2] | composite z-score [3] | composite z-score [4] | composite z-score [5] | composite z-score [6] | composite z-score [7] | z-score [8] | composite z-score [9] | composite z-score [10]
1 | C/C=C/[C@H](CCn1cc([C@H](O)c2ccccc2)nn1)[Si](C)(C)c1ccc(OC)cc1 | 1.18 | -0.153 | -0.234 | -0.071 | -1.51 | 0.0287 | -0.0288 | -0.488 (inactive) | -1.04 | -0.374
2 | COc1ccc([Si](C)(C)[C@@H]2[C@@H](CCO)O[C@]3(C(=O)N(Cc4ccccc4)c4ccc(N(C=O)c5ccccc5)cc43)[C@H]2C)cc1 | -0.106 | 0.255 | -0.133 | 0.465 | 0.154 | 0.359 | 0.979 | -2.04 (inactive) | -0.176 | -0.236
3 | CCCNC(=O)[C@@]1(C)c2ccccc2C(=O)N(Cc2ccc(OC(F)(F)F)cc2)[C@H]1c1ccc(CO)cc1 | 0.29 | -0.0811 | 0.015 | -0.387 | -0.321 | 1.2 | 1.3 | -3.98 (inactive) | -0.337 | 0.28
4 | COc1ccc(C#Cc2ccc3c(c2)[C@]2(C(=O)N3)[C@H](c3ccc(OCCO)cc3)N3[C@H](c4ccccc4)[C@H](c4ccccc4)OC(=O)[C@H]3[C@@H]2C(=O)Nc2nc3ccccc3s2)cc1 | 0.244 | 0.664 | -0.0167 | 0.71 | 1.07 | 2.24 | 1.13 | 3.55 (inactive) | 0.667 | -0.181
5 | Cc1cc(C)c(C(O)C2C=CC3C(=O)NC(=O)C3N2Nc2ccccn2)c(C)c1 (stereo not given) | 0.36 | 0.135 | -0.0878 | 0.0012 | 0.486 | 1.65 | 0.986 | 1.03 (inactive) | 0.578 | 0.0373
6 | O=C1C2C=CC(C(O)c3ccc(-c4ccccc4)s3)N(Nc3ccccc3F)C2C(=O)N1c1ccccc1 (stereo not given) | 0.623 | 0.0116 | 0.0352 | 0.243 | 1.58 | 1.65 | 1.28 | 1.72 (inactive) | 0.955 | -0.0296
7 | CC(C)C(O)C1C=CC2C(=O)N(C)C(=O)C2N1N1CCCCC1 (stereo not given) | -0.201 | -0.145 | -0.0412 | 0.651 | 1.51 | 0.856 | 1.24 | 0.554 (inactive) | 0.772 | -0.0391
8 | OCCCc1cc[n+](Cc2cccc(OC(F)(F)F)c2)cc1 | 0.451 | 0.451 | -0.085 | -0.389 | 0.272 | 0.564 | 1.47 | 1.7 (inactive) | 0.676 | -0.125
9 | CCCNC(=O)[C@@]1(C)c2ccccc2C(=O)N(C(C)C)[C@H]1c1ccc(CO)cc1 | 1.01 | -0.214 | -0.0704 | -0.425 | -0.963 | 0.447 | 1.3 | -0.51 (inactive) | -0.35 | -0.226
10 | CCCCC(=O)N(Cc1ccccc1F)[C@@H]1CC(C(=O)NCCO)=C[C@H](Oc2c(I)cc(CO)cc2OC)[C@H]1O | -0.451 | 0.686 | -0.0462 | 0.228 | 1.17 | 1.47 | 1.42 | -0.84 (inactive) | 0.442 | 0.27
11 | COc1ccc([Si](C)(C)[C@@H]2[C@@H](CCO)O[C@]3(C(=O)N(Cc4cccc(N(C=O)c5ccccc5)c4)c4ccccc43)[C@H]2C)cc1 | 0.318 | 0.526 | -0.0784 | -0.126 | 0.199 | 0.835 | 0.787 | -0.198 (inactive) | 0.316 | 0.0524
12 | C[C@]1(C(=O)NCC(F)(F)F)c2ccccc2C(=O)N(Cc2cc(F)cc(C(F)(F)F)c2)[C@H]1c1ccc(CO)cc1 | -0.599 | 0.553 | 0.274 | 0.0438 | -0.94 | 1.74 | 0.623 | -0.763 (inactive) | -0.409 | 2.14
13 | COc1c(C)cc(-c2cc3c(c(-c4ccccc4)n2)[Si](C(C)C)(C(C)C)O[C@H]3c2ccccc2)cc1C | -0.409 | -0.103 | -0.103 | 0.235 | 0.234 | -0.0051 | -0.438 | 0.361 (inactive) | 0.291 | 0.0373
14 | COc1cc(CO)cc(I)c1O[C@H]1C=C(C(=O)NCCO)C[C@@H](N(CCc2cccc(F)c2)C(=O)CCC2CCCC2)[C@@H]1O | 0.0822 | 0.825 | 0.195 | 0.146 | 0.0011 | 1.27 | 1.29 | -4.64 (inactive) | 0.336 | 0.219
15 | C=CCNC(=O)[C@H]1[C@@H]2C(=O)O[C@@H](c3ccccc3)[C@@H](c3ccccc3)N2[C@@H](c2ccc(OCCO)cc2)[C@]12C(=O)N(C(=O)OCCOC)c1ccc(C#CC3(O)CCCCCC3)cc12 | -0.0322 | 1.14 | -0.0627 | 0.527 | 1.03 | 0.764 | 1.31 | -0.313 (inactive) | 0.422 | 0.113
16 | CN1C(=O)C2C=CC(C(O)C=Cc3ccc([N+](=O)[O-])cc3)N(N3CCCCC3)C2C1=O (stereo not given) | 1.79 | 1.62 | 0.556 | 1.11 | 1.69 | 1.69 | 0.932 | 4.21 (inactive) | 2.23 | 0.217
17 | CN1C(=O)C2C=CC(C(O)c3ccccc3)N(NC(=O)OC(C)(C)C)C2C1=O (stereo not given) | -0.366 | 0.583 | 0.0728 | 0.268 | 1.34 | 0.871 | 0.792 | 1.82 (inactive) | 0.868 | -0.0645
18 | Cc1cccc(/C=C/C=O)c1 | -0.305 | -0.582 | -0.0996 | 0.0071 | -0.663 | 0.27 | 0.928 | 0.641 (inactive) | 0.211 | -0.056
19 | [N-]=[N+]=NCc1ccccc1C[C@]1(C(N)=O)N=C(c2ccc(OCCCO)cc2)O[C@H]1c1ccccc1N=[N+]=[N-] | 0.567 | -0.186 | -0.0085 | 0.665 | 0.997 | 1.3 | 1.12 | -1.4 (inactive) | 0.93 | 0.151
20 | Cc1ccc(S[C@]2(C(=O)NCC(C)C)CC(=O)N(Cc3ccccc3)[C@@H]2c2ccc(CO)cc2)cc1 | 0.148 | -0.674 | -0.076 | 0.146 | -0.967 | -0.431 | 0.221 | -3.05 (inactive) | 0.161 | -0.226
21 | COCCOC(=O)N1C(=O)[C@@]2(c3cc(C#CC4=CCCCC4)ccc31)[C@H](c1ccc(OCCO)cc1)N1[C@H](c3ccccc3)[C@H](c3ccccc3)OC(=O)[C@H]1[C@@H]2C(=O)Nc1nc2ccccc2s1 | -0.368 | 0.115 | -0.104 | 0.854 | 1.4 | 0.93 | 1.12 | 1.89 (inactive) | 0.241 | 0.0722
22 | CC(C)[C@H]1COC(=O)N1C(=O)[C@H]1[C@@H](c2ccccc2)N(c2ccccc2)O[C@@H]1C | -0.385 | 0.182 | -0.204 | 0.488 | 1.14 | 0.182 | 0.974 | -0.803 (inactive) | 0.301 | -0.367
23 | CN(C)CCCC[C@@H]1NC(=O)[C@@H]2C[C@H](C(=O)NCc3ccc(F)cc3)[C@H](c3cccc(OCCO)c3)N2C1=O | -0.173 | -0.114 | -0.0707 | 0.738 | -0.252 | 0.617 | 1.02 | 1.36 (inactive) | 0.202 | -0.41
24 | COC(=O)c1nc2oc1CC[C@@H](CO)NC(=O)N(C)Cc1cn(nn1)C[C@H](Cc1ccccc1)NC2=O | 0.0478 | -0.871 | -0.0982 | 0.0055 | 0.242 | 1.01 | 1.09 | -0.605 (inactive) | -0.324 | -0.226
25 | CCOC(=O)C1=CC[C@@H](c2cccc(Cl)c2)N(S(=O)(=O)c2ccc(C)cc2)[C@H]1c1ccc(C#N)cc1 | 0.128 | 0.0669 | 0.104 | 0.862 | 1.65 | 1.61 | 1.15 | -0.534 (inactive) | 0.751 | 0.0274
26 | CC(C)OC(=O)C1=CCC(c2cccc(Cl)c2)O1 (stereo not given) | -0.206 | -0.125 | -0.0717 | -0.348 | -1.12 | 0.754 | 1.06 | -0.716 (inactive) | -0.332 | -0.409
27 | NC(=O)[C@@]1(CCS(=O)(=O)c2ccccc2)N=C(c2ccc(OCCCO)cc2)O[C@H]1c1ccccc1 | 0.287 | 1.54 | 0.103 | 0.58 | 0.251 | 0.0342 | 1.3 | -1.19 (inactive) | 0.893 | -0.0645
